Source: PubChem BioAssay AID411 (National Center for Advancing Translational Sciences (NCATS), 2006)
Screen size: about 72,000 compounds; about 1,600 (2.2%) were called active. The list comes from a sample in which actives are over-represented; it also holds similar structures and randomly drawn compounds. A number with no mark means an inactive call. The call rests on the fitted dose curve; in most records, active means well fitted inhibition curve with a large enough effect; inconclusive means small, poorly fitted or top-dose-only effect; inactive means flat fitted curve, though single readings scatter.

What follows are compounds tested against Luciferin 4-monooxygenase (Photinus pyralis) (UniProt P08659) (assay: qHTS Assay for Inhibitors of Firefly Luciferase). Details: purified firefly luciferase, luminescence, 8 min; series mostly up to 57.1 µM; activity change, negative = inhibition: at the top concentration.
Procedure, shortened: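 Firefly luciferase (PKLight detection mix) with 10 uM ATP in pH 7.2 imidazole buffer (KCl, MgCl2, Tween 20, BSA). Compounds tested across a concentration series (qHTS). Luminescence read after 8 min at ambient temperature.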
Further: nearly all actives have a fitted effect of over 40% in size.
On the % scale 0 is the no-effect control and ±100 the full control effect; potency means the concentration at half of the fitted maximal effect.

Luciferin 4-monooxygenase (Photinus pyralis), sequence (P08659 whole entry, looked up): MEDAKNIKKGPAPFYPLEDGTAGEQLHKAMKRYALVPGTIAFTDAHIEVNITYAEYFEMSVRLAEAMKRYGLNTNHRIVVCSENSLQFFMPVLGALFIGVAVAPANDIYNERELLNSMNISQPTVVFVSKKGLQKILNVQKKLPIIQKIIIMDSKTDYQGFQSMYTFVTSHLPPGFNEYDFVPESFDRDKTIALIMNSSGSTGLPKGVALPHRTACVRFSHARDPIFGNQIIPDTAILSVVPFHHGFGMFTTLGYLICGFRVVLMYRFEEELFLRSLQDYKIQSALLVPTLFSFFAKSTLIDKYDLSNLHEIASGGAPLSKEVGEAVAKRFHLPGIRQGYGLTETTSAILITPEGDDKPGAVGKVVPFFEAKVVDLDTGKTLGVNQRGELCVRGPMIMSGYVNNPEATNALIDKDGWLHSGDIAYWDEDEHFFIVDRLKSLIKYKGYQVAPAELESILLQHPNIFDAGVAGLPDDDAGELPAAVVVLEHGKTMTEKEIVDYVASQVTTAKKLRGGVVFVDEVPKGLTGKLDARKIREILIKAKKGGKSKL

| SMILES | Potency | activity change, negative = inhibition |
| --- | --- | --- |
| Cc1ccc(Cn2ccc(NC(=O)c3cc(C(C)C)on3)n2)cc1 | – | -5.95% |
| CCOC(=O)CCC(=O)OCC(=O)NC(C)C1CC2CCC1C2 (stereo not drawn) | – | -0.786% |
| O=S(=O)(O)c1nc2ccccc2n1Cc1ccc(Cl)cc1Cl | – | 0.262% [at 25.5 µM] |
| CC(C)C(=O)Nc1cccc(C(=O)Nc2ccc3c(c2)OCO3)c1 | 15.8 µM (active) | – |
| COc1ccc(C(=O)N2CCC[C@@]3(CCN(C(=O)NC(C)C)C3)C2)cc1 | – | -0.0908% [at 11.4 µM] |
| O=C(c1cccs1)N1CCC(c2nc3ccccc3s2)CC1 | – | -2.55% |
| Cc1nc2cc(S(=O)(=O)C(F)(F)F)ccc2s1 | – | 4.06% |
| COc1ccc(OC)c(C(=O)CSc2nnc(-c3cccs3)o2)c1 | – | 5.15% |
| COc1ccccc1C(=O)n1nc(-c2ccccc2)nc1N | – | 0.0179% |
| CCCCC[C@H](O)CCCC(=O)O | – | 2.9% |
| O=C(c1cc(-c2cccc(O)c2)on1)N1CCc2ccccc2C1 | – | -5.32% |
| c1coc(-c2nc3nc4ccccc4n3nc2-c2ccco2)c1 | – | 2.85% |
| CCCOC(=O)Nc1ccccc1C(N)=O | – | 1.94% |
| CCOC(=O)Cc1csc(NC(=O)Nc2ccccc2)n1 | 12.6 µM (active) | – |
| COc1ccc(OCC(=O)N2CCN(C(=O)COc3ccccc3)CC2)cc1 | – | 1.46% |
| Cc1ccnc(N2CCC(C(=O)NC3CCCCCC3)CC2)n1 | – | 2.91% |
| COc1ccc(OCc2cccc(C(=O)N3CCCC3)c2)cc1 | 25.1 µM (active) | – |
| CCOC(=O)c1cc2cc(-c3c(C(=O)OCC)oc4cc(O)cc(O)c4c3=O)ccc2o1 | – | -2.54% |
| CN1CCc2[nH]nc(-c3n[nH]c4c3CN(C)CC4)c2C1 | – | 2.79% [at 11.4 µM] |
| c1ccc(CNc2ncncc2-c2cccnc2)cc1 | – | -1.06% [at 2.29 µM] |
| Cc1nn(C(=O)c2ccoc2C)c(N)c1-c1ccccc1 | 25.1 µM (active) | – |
| CN(C(=O)c1ccno1)c1nnc(-c2cccnc2)s1 | – | 1.45% |
| Cc1cc(C)n2nc(C(=O)Oc3ccc4c(c3)OCO4)nc2n1 | – | 1.51% |

| SMILES | Potency | activity change, negative = inhibition |
| --- | --- | --- |
| COc1ccccc1N1CCN(CCN2C(=O)c3ccccc3C(C)(C)C2=O)CC1 | – | -0.281% |
| CCC(=O)Nc1cccc(NC(=O)c2cccnc2)c1 | – | -4.65% |
| CC(=O)N1CCN(C(=O)c2cccc(S(=O)(=O)Nc3ccc(C)cc3)c2)CC1 | – | -0.426% |
| COc1ccc2nc(N3CCCC(O)C3)c(C#N)cc2c1 (stereo not drawn) | 12.6 µM (active) | – |
| Cc1c(O)c(Br)c(C)c(O)c1Br (tested in a mixture with another compound) | – | -10.4% [at 11.4 µM] |
| CCC(CC)C(=O)Nc1cccc(C(=O)N2CCCC2)c1 | – | 0.159% |
| O=C(Nc1cccnc1)c1noc2c1CCCCC2 | 12.6 µM (active) | – |
| CCOc1nc(-c2ccc(OC)cc2)ccc1-c1noc(-c2cc(OC)c(OC)c(OC)c2)n1 | – | 1.4% |
| COc1ccc(-c2nc3n(c2Br)CCC3)cc1 | 12.6 µM (active) | – |
| O=C(CCCOc1ccccc1)Nc1cccc(C(=O)O)c1 | – | -10.1% |
| CCOC(=O)Cc1csc(NC(=O)C(C)(C)C)n1 | – | -1.59% |
| CCOC(=O)NCc1ccc2c(c1)OCO2 | – | -1.41% |
| COc1ccccc1N1CCN(C(=O)c2cc(-c3ccc(Br)cc3)on2)CC1 | – | 1.91% |
| Cc1ccsc1C(=O)OCC(=O)c1cc2ccccc2o1 | – | -16.8% |
| COc1ccc(C(=O)Nc2ccc3c(c2)OCO3)cc1OC | 12.6 µM (active) | – |
| CC(=O)c1cccc(NC(=O)c2ccncc2)c1 | – | -0.13% |
| Cc1ccsc1C(=O)OCC(=O)c1cc(C)n(CC2CCCO2)c1C (stereo not drawn) | 1 µM (active) | – |
| Brc1cccc(-c2nnc3n2CCC3)c1 | – | 3.1% |
| CN(C)/C=C1/C(=O)Nc2ccccc21 | – | 0.13% |
| O=C1CC2(CCCCC2)Oc2ccc(OCC(=O)N3CCOCC3)cc21 | – | 0.0464% |
| O=C(c1ccco1)N1CCC2(CC1)CN(c1ncccn1)C2 | – | -0.795% [at 11.4 µM] |
| Fc1cc(F)c2nc(N3CCOCC3)sc2c1 | – | -2.74% |
| CN(c1nc2ccccc2n2c(-c3ccco3)nnc12)S(=O)(=O)c1ccccc1 | – | 2.29% |

| SMILES | Potency | activity change, negative = inhibition |
| --- | --- | --- |
| CCN1C(=O)/C(=C2\SC(N3CCCCC3)=NC2=O)c2ccccc21 | 6.31 µM (active) | – |
| COC(=O)c1[nH]c2ccccc2c1NS(=O)(=O)c1ccc(OC)cc1OC | – | 2.42% |
| Cc1ccc(NC(=O)CSc2nnc(-c3cnccn3)n2Cc2ccco2)cc1C | – | 3.02% |
| CN(C(=O)COc1ccccc1)c1nnc(-c2ccncc2)s1 | – | 1.63% |
| COc1ccc(-c2noc(-c3cccc(OC)c3OC)n2)cc1OC | 6.31 µM (active) | – |
| O=S1(=O)CCN2C(=N1)SC1=C2CCN(Cc2ccccc2)C1 | – | 3.97% |
| C(=C\c1ccccc1)/CSc1nnc(-c2cccnc2)n1Cc1ccco1 | – | -0.262% |
| Cc1nn(Cc2ccccc2)c(Cl)c1C(=O)OC1CCOC1=O (stereo not drawn) | – | 0.69% |
| O=C1C=C(NCCNc2c(F)c(F)c(CO)c(F)c2F)CCC1 | – | -5.44% [at 25.5 µM] |
| COc1ccc(OC)c(N=Cc2c(O)[nH]c3ccccc23)c1 | – | -1.73% |
| CCOC(=O)c1c(C)[nH]c(C(=O)COc2ccc3c(c2)OCO3)c1C | – | 0.677% |
| CCc1cccc2c3c([nH]c12)C(CC)(CC(=O)O)OCC3 (stereo not drawn) | – | 0.413% [at 25.5 µM] |
| Cc1nc2cnc(Nc3ccccc3)nc2n(Cc2ccc(F)cc2)c1=O | – | -0.327% [at 11.4 µM] |
| Cc1cc(N2CCCCC2)nc2ccc(Cc3ccc4nc(N5CCCCC5)cc(C)c4c3)cc12 | – | 0.114% [at 11.4 µM] |
| Cc1nc2ccccc2c2oc(C(=O)NCC3CCCO3)cc12 (stereo not drawn) | inactive | – |
| CCc1nc2ccccc2n(CCOCCOCCn2c(=O)c(CC)nc3ccccc32)c1=O | – | 3.93% |
| CCN(CC)S(=O)(=O)c1cc(C(=O)Nc2ccccn2)ccc1C | 15.8 µM (active) | – |
| C[C@@H]1C[C@H]2[C@@H]3C[C@H](F)C4=CC(=O)C=C[C@@]4(C)[C@]3(F)[C@H](O)C[C@]2(C)[C@@]1(O)C(=O)CO | – | 0.574% [at 25.5 µM] |
| O=S(=O)(c1ccc(Sc2nnc3ccccn23)nc1)N1CCOCC1 | – | 4.43% |
| Cn1c(-c2ccco2)nc2cc3ccccc3cc21 | 0.501 µM (active) | – |
| Cc1ccnc(N2C(=O)c3ccccc3C2Nc2ccc3c(c2)OCCO3)c1 (stereo not drawn) | – | -4.54% |
| COc1ccc(-c2cc3n(n2)CCc2nc4ccccc4n2-3)cc1 | – | -7.74% |
